According to PubChem BioAssay (EPA / NIEHS):
Results filed as inconclusive are left out. Calls of active or inactive are those of the source. The calls were made as follows, unless noted: active = hit-call score of the fitted dose curve at least 0.9, where 1 is the maximum; inconclusive = response in the unintended direction; inactive = score below 0.9.

What was measured:
[1] = CEETOX_H295R_11DCORT: CeeTox H295R High-throughput Steroidogenesis Assay for 11-Deoxycortisol (11DCORT) (AID 2283432; active = hit-call score of the fitted dose curve at least 0.9, where 1 is the maximum; inactive = score below 0.9;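 as to AC50: 11-deoxycortisol secreted into the medium measured by LC-MS/MS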); conditions: actives raise or lower the signal
Summary of the method: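 H295R cells prestimulated 48 h with 10 uM forskolin, then exposed 48 h to chemical in 0.1% DMSO. 11-Deoxycortisol in medium quantified by HPLC-MS/MS after MTBE extraction; bidirectional fit versus DMSO. MTT viability read in same wells.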

[2] = CEETOX_H295R_OHPREG: CeeTox H295R High-throughput Steroidogenesis Assay for OH-Pregnenolone (OHPREG) (AID 2283434; active = hit-call score of the fitted dose curve at least 0.9, where 1 is the maximum; inactive = score below 0.9); conditions: actives raise or lower the signal
Summary of the method: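 Human adrenal H295R cells were prestimulated 48 h with 10 uM forskolin, then exposed 48 h to chemical in 0.1% DMSO. Medium 17alpha-hydroxypregnenolone was quantified by HPLC-MS/MS after MTBE extraction; bidirectional fitting versus DMSO baseline.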

[3] = biological target: Estrogen receptor beta (Homo sapiens) (UniProt Q92731); test: OT_ER_ERbERb_1440: Odyssey Thera (OT) 24-hour HEK293T Protein-Complementation Assay for Estrogen Receptor-beta/-beta Homodimer (AID 2283380);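 also: fluorescence gain from ER beta LBD homodimer complementation read by laser scanning cytometry; scored as signal increase over DMSO baseline for both agonists and antagonists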
Estrogen receptor beta (Homo sapiens), sequence (Q92731 whole entry, looked up, the tested form may be a part): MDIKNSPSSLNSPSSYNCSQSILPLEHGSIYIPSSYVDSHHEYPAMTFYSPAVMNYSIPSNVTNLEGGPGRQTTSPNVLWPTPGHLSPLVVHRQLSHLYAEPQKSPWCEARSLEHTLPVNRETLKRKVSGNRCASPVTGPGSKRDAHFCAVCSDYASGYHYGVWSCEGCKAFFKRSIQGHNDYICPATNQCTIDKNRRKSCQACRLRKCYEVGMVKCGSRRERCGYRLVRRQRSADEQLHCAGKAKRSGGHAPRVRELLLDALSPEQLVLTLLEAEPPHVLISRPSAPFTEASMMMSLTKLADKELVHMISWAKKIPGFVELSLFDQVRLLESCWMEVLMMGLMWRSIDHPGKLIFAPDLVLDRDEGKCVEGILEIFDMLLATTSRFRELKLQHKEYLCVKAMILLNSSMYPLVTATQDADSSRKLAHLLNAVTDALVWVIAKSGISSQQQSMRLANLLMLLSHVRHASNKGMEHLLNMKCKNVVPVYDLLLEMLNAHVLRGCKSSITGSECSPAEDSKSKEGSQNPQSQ
Summary of the method: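 HEK293T cells stably expressing human ER-beta LBD (aa 310-547) PCA homodimer pair, dosed 24 h; formaldehyde-fixed, Draq5-stained. Readout: increase in nuclear (agonist) or nuclear plus cytoplasmic (antagonist) fluorescence intensity versus DMSO, gain-of-signal fitting.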

[4] = biological target: Estrogen receptor (Homo sapiens) (UniProt P03372); test: OT_ERa_GFPERaERE_0480: Odyssey Thera (OT) 8-hour HeLa Transcription Induction Assay for Estrogen Receptor (AID 2283381; active = hit-call score of the fitted dose curve at least 0.9, where 1 is the maximum; inactive = score below 0.9)
Estrogen receptor (Homo sapiens), sequence (P03372 whole entry, looked up): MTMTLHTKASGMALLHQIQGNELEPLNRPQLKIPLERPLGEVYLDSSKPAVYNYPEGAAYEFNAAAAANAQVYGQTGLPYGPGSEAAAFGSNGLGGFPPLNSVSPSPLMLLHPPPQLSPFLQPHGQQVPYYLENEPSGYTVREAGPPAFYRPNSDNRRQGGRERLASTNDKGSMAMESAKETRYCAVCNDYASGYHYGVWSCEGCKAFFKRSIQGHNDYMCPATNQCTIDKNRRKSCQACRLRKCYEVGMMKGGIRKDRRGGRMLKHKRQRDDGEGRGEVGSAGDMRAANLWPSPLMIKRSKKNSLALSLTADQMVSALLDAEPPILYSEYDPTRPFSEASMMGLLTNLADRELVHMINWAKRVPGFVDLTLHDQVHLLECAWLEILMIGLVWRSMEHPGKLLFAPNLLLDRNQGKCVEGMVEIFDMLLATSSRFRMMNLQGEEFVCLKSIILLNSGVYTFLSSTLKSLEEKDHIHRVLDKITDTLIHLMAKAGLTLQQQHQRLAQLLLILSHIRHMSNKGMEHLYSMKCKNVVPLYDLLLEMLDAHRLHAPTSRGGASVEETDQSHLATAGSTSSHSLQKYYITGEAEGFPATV
Summary of the method: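 HeLa cells dosed with compound and imaged by fluorescence microscopy at 8 h; GFP induction from an ERE reporter quantified by high-content image analysis and fitted as gain of signal against DMSO baseline.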

[5] = biological target: Estrogen receptor (Homo sapiens) (UniProt P03372); test: OT_ERa_GFPERaERE_0120: Odyssey Thera (OT) 2-hour HeLa Transcription Induction Assay for Estrogen Receptor (AID 2283382)
Summary of the method: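 HeLa cells were dosed with test chemical and read 2 hours later for GFP-ERα/ERE-linked fluorescent protein induction by fluorescence microscopy. Gain-of-signal was fitted relative to DMSO baseline, quantified by high content image analysis.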

[6] = biological target: Bile acid receptor (Homo sapiens) (UniProt Q96RI1); test: OT_FXR_FXRSRC1_1440: Odyssey Thera (OT) 24-hour HEK293T Protein-Complementation Assay for Farnesoid X receptor/SRC-1 Co-activator (AID 2283384)
Bile acid receptor (Homo sapiens), sequence (Q96RI1 whole entry, looked up, the tested form may be a part): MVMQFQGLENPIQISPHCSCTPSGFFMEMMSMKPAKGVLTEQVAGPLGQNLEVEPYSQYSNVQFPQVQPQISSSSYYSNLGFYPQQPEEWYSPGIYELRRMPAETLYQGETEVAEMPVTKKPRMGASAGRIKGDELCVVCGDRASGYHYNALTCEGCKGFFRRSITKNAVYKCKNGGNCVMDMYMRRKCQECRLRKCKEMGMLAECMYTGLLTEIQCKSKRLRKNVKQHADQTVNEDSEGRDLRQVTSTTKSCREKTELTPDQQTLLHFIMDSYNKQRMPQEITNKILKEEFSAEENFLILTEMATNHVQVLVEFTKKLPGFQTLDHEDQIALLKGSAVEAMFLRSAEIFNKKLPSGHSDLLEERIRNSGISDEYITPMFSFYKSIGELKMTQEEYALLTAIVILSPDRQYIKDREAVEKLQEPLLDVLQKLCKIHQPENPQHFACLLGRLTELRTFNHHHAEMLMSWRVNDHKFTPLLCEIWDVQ
Summary of the method: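 HEK293T cells were dosed with compound and read 24 h later by fluorescence intensity from protein-fragment complementation reporting FXR/SRC-1 co-activator interaction. Gain of signal was fitted relative to DMSO negative control as baseline.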

[7] = biological target: Retinoic acid receptor RXR-alpha (Homo sapiens) (UniProt P19793); test: OT_NURR1_NURR1RXRa_0480: Odyssey Thera (OT) 8-hour HEK293T Protein Complementation Assay for Nurr1/retinoid X receptor (RXR) (AID 2283385)
Retinoic acid receptor RXR-alpha (Homo sapiens), sequence (P19793 whole entry, looked up, the tested form may be a part): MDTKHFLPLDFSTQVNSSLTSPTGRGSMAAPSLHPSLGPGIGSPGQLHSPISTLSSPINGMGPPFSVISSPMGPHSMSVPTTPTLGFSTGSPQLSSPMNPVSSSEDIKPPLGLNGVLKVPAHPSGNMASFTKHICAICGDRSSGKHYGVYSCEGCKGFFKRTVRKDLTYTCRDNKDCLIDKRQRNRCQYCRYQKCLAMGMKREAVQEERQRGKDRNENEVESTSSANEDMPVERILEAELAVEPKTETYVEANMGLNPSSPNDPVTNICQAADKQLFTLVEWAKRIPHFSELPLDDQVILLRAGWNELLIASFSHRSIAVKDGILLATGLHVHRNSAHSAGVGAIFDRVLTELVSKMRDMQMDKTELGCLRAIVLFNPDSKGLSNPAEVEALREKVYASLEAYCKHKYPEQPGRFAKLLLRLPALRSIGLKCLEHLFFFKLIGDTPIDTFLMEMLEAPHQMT
Summary of the method: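 HEK293T cells expressing Nurr1 and RXRα fused to reporter fragments were dosed with compound for 8 hours. Complex formation was read as fluorescence intensity and analysed as gain of signal against DMSO as baseline.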

[8] = biological target: Retinoic acid receptor RXR-alpha (Homo sapiens) (UniProt P19793); test: OT_NURR1_NURR1RXRa_1440: Odyssey Thera (OT) 24-hour HEK293T Protein Complementation Assay for Nurr1/retinoid X receptor (RXR) (AID 2283386)
Summary of the method: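 HEK293T cells were dosed with compound and read 24 h later by fluorescence intensity in a protein-fragment complementation format, where Nurr1–RXRα interaction reconstitutes a split reporter. Activity was fitted as gain of signal relative to DMSO baseline.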

[9] = biological target: Peroxisome proliferator-activated receptor gamma (Homo sapiens) (UniProt P37231); test: OT_PPARg_PPARgSRC1_0480: Odyssey Thera (OT) 8-hour Protein-Complementation Assay for Peroxisome Proliferator-activated Receptor Gamma / SRC-1 Co-activator (AID 2283387)
Peroxisome proliferator-activated receptor gamma (Homo sapiens), sequence (P37231 whole entry, looked up, the tested form may be a part): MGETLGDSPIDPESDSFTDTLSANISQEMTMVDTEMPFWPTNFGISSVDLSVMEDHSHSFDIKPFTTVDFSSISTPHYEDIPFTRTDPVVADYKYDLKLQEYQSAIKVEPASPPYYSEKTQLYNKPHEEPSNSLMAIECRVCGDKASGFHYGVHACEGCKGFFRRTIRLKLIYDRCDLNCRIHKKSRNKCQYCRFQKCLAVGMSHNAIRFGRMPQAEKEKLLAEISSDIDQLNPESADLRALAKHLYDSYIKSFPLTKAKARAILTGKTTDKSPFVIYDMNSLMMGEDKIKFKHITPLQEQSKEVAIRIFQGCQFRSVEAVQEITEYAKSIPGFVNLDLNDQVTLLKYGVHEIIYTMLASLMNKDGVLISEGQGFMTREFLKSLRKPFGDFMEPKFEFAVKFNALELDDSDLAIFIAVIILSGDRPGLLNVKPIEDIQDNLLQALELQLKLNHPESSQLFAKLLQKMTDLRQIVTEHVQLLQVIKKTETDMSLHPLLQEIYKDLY
Summary of the method: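 HEK293T transiently transfected with PPARg and SRC-1 fused to Venus YFP fragments, compounds 8 h at 37C. Fixed, Draq5-stained cells imaged; nuclear/cytoplasmic 488 nm fluorescence ratio over at least 350 cells per image; gain fitted versus DMSO.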

[10] = biological target: Peroxisome proliferator-activated receptor gamma (Homo sapiens) (UniProt P37231); test: OT_PPARg_PPARgSRC1_1440: Odyssey Thera (OT) 24-hour Protein-Complementation Assay for Peroxisome Proliferator-activated Receptor Gamma/ SRC-1 Co-activator (AID 2283388)
Summary of the method: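 HEK293T transiently transfected with PPARg/SRC-1 split-Venus YFP fusions 48 h before dosing, then treated 24 h at 37C. Fixed cells imaged; nuclear/cytoplasmic 488 nm fluorescence ratio, gain of signal versus DMSO.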

[11] = biological target: Bile acid receptor (Homo sapiens) (UniProt Q96RI1); test: OT_FXR_FXRSRC1_0480: Odyssey Thera (OT) 8-hour HEK293T Protein-Complementation Assay for Farnesoid X receptor/SRC-1 Co-activator (AID 2283383)
Summary of the method: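 HEK293T cells expressing FXR and SRC-1 fused to reporter fragments were dosed with compound for 8 h; fluorescence from the reconstituted reporter marked co-activator recruitment. Gain of signal was fitted against the DMSO baseline.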

[12] = biological target: human Norepinephrine Transporter (NET), SLC6A2 (gene 6530) (UniProt P23975); test: NVS_TR_hNET: NovaScreen (NVS) Transporter Assay for human Norepinephrine Transporter (NET) (AID 2283377);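 also: cell-free membrane protein extracted from CHO cells expressing human NET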
human Norepinephrine Transporter (NET), SLC6A2 (gene 6530), sequence (P23975 whole entry, looked up): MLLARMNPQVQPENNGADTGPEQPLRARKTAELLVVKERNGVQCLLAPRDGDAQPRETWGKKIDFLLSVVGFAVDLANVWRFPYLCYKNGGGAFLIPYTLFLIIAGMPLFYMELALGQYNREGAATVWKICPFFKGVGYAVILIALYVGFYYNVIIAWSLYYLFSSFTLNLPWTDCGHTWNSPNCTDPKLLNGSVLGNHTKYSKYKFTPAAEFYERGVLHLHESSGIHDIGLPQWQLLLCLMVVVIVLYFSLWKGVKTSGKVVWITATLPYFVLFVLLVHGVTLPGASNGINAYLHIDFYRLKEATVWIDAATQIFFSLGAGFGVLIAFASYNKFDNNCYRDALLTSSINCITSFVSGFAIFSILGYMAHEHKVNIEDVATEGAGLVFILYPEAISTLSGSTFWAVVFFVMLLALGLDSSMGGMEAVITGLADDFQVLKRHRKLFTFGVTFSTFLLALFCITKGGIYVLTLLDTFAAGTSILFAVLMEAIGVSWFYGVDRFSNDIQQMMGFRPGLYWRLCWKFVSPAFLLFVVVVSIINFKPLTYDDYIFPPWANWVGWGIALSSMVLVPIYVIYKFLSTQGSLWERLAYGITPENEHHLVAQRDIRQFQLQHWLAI
Summary of the method: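 Radioligand binding to human NET in cell-free CHO-derived protein preparations, read by filter-based scintillation counting 1 hour after dosing. Loss of signal versus DMSO baseline indicated displacement; primary screening in duplicate at 25 uM, actives then titrated.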

Measured: AC50

C[C@]12CC[C@@H](O)C[C@@H]1CC[C@@H]1[C@@H]2CC[C@]2(C)C(=O)CC[C@@H]12
inactive: [1] | [2]

CCOc1ccc(N)cc1
inactive: [3] | [4] | [5] | [7] | [8]
active: [6] 46.8 µM

O=c1nc(O)n(Cl)c(=O)n1Cl
inactive: [7] | [8] | [9] | [10]

O=C(NC(=O)c1c(F)cccc1F)Nc1ccc(Cl)cc1
not listed: [1] | [2] | [12]
inactive: all other assays above

Cc1cc(Cl)ccc1O
active: [3] 63.8 µM
not listed: [4] | [5] | [8] | [12]
inactive: all other assays above

Clc1cccc(Cl)c1
inactive: [3] | [8] | [9] | [10]

BrCC(Br)c1ccccc1 (stereo not drawn)
inactive: [12]

N#CS
inactive: [8] | [9] | [10]

Cc1ccccc1OP(=O)(Oc1ccccc1C)Oc1ccccc1C
inactive: [1] | [2]

Cc1cc(C)cc(C)c1
inactive: [3] | [7] | [8] | [2]

C=CCN=C=S
inactive: [4] | [5] | [11] | [7] | [9] | [10]

COC(=O)Nc1cccc(OC(=O)Nc2cccc(C)c2)c1
inactive: [3] | [6] | [7] | [8] | [9] | [10]
active: [1] 9.94 µM | [2] 4.29 µM

O=C(O)COc1ccc(Cl)cc1
inactive: [3] | [4] | [5] | [7] | [9] | [10]

CN(C)C(=S)S
inactive: [3] | [7] | [8]

CNC(=O)O/N=C/C(C)(C)S(C)(=O)=O
inactive: [3] | [4] | [5] | [8] | [9] | [10]

CC(C)(COCC1CO1)COCC1CO1 (stereo not drawn)
inactive: [1] | [2]

CCCSP(=S)(OCC)Oc1ccc(SC)cc1 (stereo not drawn)
active: [11] 22.8 µM | [2] 14 µM
inactive: [3] | [4] | [5] | [6] | [9] | [10]

CC(C)(C)c1cc([N+](=O)[O-])cc(C(C)(C)C)c1O
inactive: [2]

CCN(CCO)CCO
inactive: [3] | [4] | [5] | [8] | [9] | [10]

Cc1cc(Cl)ccc1OCCCC(=O)O
inactive: [3] | [11] | [6] | [7] | [8] | [9] | [10]

OCCN(CCO)CCO
inactive: [7] | [8]

CN(N=O)C(N)=O
inactive: [3] | [7] | [9] | [10]

OC(Cc1ccccc1Cl)(Cn1cncn1)C1(Cl)CC1 (stereo not drawn)
active: [1] 11.8 µM | [2] 1.37 µM

Oc1c(Cl)cc(Cl)cc1Cl
inactive: [3] | [2]

OCCCCO
inactive: [11] | [6] | [7] | [8] | [9] | [10]

CCOC(=O)C(SP(=S)(OC)OC)c1ccccc1 (stereo not drawn)
active: [12] 9.9 µM
